This is a sample that favours compounds with a hit; in the whole collection about 10% have one here.
GPT2 inh = Primary qHTS assay for inhibitors of Glutamate pyruvate transaminase 2 (GPT2). Alanine aminotransferase 2 (Homo sapiens), Q8TD30. Recombinant GPT2, coupled pyruvate oxidase/HRP Amplex Red fluorescence. Potency, µM (highest dose often 57.7 µM), for the others: at the highest dose activity change, negative = inhibition, usual class: inhibitors. 0.25% of 100,000 active; also: % is scaled to controls: 0 for no effect and ±100 for the full control effect; nearly all actives have a fitted effect of over 60% in size
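Inhibition is scored from Amplex Red fluorescence generated when pyruvate oxidase and HRP act on pyruvate released by GPT2. Reactions contain 10ng/uL enzyme, 250uM a-KG and 2mM L-alanine and run 30 min at room temperature.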
Luciferase inh = Firefly luciferase inhibition profiling of diverse chemical library using quantitative high-throughput screening | Potency, µM (doses to about 115 µM), most hits filed as inhibitors | 2.5% of 76,000 active | Luciferin 4-monooxygenase (Photinus pyralis), P08659 | purified P. pyralis luciferase, luminescence, biochemical; also: % is scaled to controls: 0 for no effect and ±100 for the full control effect; nearly all actives have a fitted effect of over 65% in size
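FLuc 10nM, D-luciferin 10uM, ATP 10uM, Mg acetate 10mM, Tris acetate pH 7.5, Tween/BSA; cpd qHTS; enzyme added last; CCD luminescence.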
hNpr1 antagonist = Natriuretic polypeptide receptor (hNpr1) antagonism - Primary qHTS. Atrial natriuretic peptide receptor 1 (Homo sapiens), P16066. HEK293 hNpr1 GloSensor cGMP, ANP-stimulated luminescence. Potency, µM (titrated, usually from 46.3 µM), for the others: at the highest dose activity change, negative = inhibition, most hits filed as inhibitors. 1.6% of 76,000 active; calls by dose curve; also: % is scaled to controls: 0 for no effect and ±100 for the full control effect; nearly all actives have a fitted effect of over 60% in size
Target sequence (P16066 whole entry, looked up): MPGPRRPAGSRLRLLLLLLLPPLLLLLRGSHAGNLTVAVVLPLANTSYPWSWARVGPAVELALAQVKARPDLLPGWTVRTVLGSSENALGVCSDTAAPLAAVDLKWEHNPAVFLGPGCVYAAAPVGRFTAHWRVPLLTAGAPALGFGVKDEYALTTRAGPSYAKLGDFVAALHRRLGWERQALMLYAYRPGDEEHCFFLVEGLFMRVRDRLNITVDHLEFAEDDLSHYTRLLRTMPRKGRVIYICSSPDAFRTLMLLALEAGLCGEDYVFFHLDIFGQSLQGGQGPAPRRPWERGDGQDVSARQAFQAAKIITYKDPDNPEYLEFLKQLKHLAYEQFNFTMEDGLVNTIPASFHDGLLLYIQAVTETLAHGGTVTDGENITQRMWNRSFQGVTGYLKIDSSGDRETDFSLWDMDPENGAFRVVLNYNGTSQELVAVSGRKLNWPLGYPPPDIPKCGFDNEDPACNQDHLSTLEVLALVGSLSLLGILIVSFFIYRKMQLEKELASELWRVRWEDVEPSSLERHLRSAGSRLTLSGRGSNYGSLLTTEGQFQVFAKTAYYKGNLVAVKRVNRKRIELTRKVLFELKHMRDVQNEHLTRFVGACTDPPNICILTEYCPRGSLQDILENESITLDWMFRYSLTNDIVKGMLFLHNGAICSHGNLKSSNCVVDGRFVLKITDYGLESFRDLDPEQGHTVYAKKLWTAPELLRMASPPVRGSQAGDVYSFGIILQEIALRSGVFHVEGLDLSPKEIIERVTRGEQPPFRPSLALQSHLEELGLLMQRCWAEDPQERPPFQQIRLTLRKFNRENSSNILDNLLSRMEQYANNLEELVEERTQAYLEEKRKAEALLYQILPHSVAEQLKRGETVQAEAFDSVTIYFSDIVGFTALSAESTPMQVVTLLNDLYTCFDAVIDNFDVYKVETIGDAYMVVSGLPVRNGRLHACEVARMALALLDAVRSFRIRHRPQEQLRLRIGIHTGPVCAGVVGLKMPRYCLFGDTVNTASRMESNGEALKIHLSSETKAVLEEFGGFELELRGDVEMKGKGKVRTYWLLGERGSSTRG
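HEK293 cells stably expressing human Npr1 and cGMP GloSensor pGS-40F, loaded 2 h with 2% GloSensor reagent, given compound 30 min at room temperature. Luminescence read before and 20 min after 0.1 nM hNppA.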
HEK293 tox = Cytotoxic Profiling in HEK 293 Cell Line of Diverse Libraries Using Quantitative High-Throughput Screening | HEK 293 viability, ATP luminescence (CellTiter-Glo), 48-72 h | 6.6% of 94,000 active | Potency, µM (doses to about 115 µM), without a hit: at the top dose activity change, negative = cytotoxicity, most hits filed as inhibitors; also: % is scaled to controls: 0 for no effect and ±100 for the full control effect; nearly all actives have a fitted effect of over 60% in size
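Pintool-delivered compounds were incubated with HEK 293 cells (250 cells/well) at 37 degree Celsius for 48 or 72 hr. ATP-dependent luminescence (CellTiter-Glo) then reported remaining viable cells.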
3T3 cytotox = Cytotoxic Profiling in NIH 3T3 Cell Line of Diverse Libraries Using Quantitative High-Throughput Screening; NIH 3T3 viability, CellTiter-Glo ATP luminescence, 48-72 h; Potency, µM (top dose mostly 96.7 µM), inactives show at the top dose activity change, negative = cytotoxicity, hits mostly inhibitors; 4.3% of 94,000 active; also: % is scaled to controls: 0 for no effect and ±100 for the full control effect; nearly all actives have a fitted effect of over 55% in size
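NIH 3T3 cells at 400 cells/well received 23 nL of compound by pintool and were incubated 48 or 72 h at 37 °C. Viability was read as ATP-coupled CellTiter-Glo luminescence.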
NPR1 antag cnf = Natriuretic polypeptide receptor (hNpr1) antagonism - Confirmation | shares compounds with hNpr1 antagonist | HEK293 hNpr1 cGMP GloSensor luminescence, ANP-stimulated | Potency, µM (doses to about 57.6 µM), for inactives: at the top dose activity change, negative = inhibition, actives largely listed as inhibitors | 76% of 1,400 active; calls by dose curve; also: nearly all actives have a fitted effect of over 70% in size
NPR2 antag = Natriuretic polypeptide receptor (hNpr2) antagonism - Subtype selectivity assay; shares compounds with hNpr1 antagonist; Potency, µM (series often up to 57.6 µM), inactives show at the highest dose activity change, negative = inhibition, hits mostly inhibitors; AID 1347046, 2019; HEK293 hNpr2 GloSensor cGMP luminescence, CNP-stimulated; 67% of 1,400 active; calls by dose curve; also: nearly all actives have a fitted effect of over 70% in size
FLuc inh counter = Natriuretic polypeptide receptor (hNpr1) antagonism - Confirmation firefly luciferase (FLuc) inhibition counterscreen; purified FLuc enzyme, luminescence, Km substrate; AID 1347047, 2019; Potency, µM (top dose mostly 57.6 µM), without a hit: at the top dose activity change, negative = inhibition, usual class: inhibitors; shares compounds with hNpr1 antagonist; 0.7% of 1,400 active; also: 0% is about no effect
GloSensor ctrl = Natriuretic polypeptide receptor (hNpr1) antagonism - Counterscreen GloSensor control cell line. 69% of 1,400 active. Potency, µM (series often up to 57.6 µM), without a hit: at the top dose activity change, negative = inhibition, usual class: inhibitors. shares compounds with hNpr1 antagonist. HEK293 GloSensor cGMP, SNP-stimulated, luminescence; calls by dose curve; also: % is scaled to controls: 0 for no effect and ±100 for the full control effect; nearly all actives have a fitted effect of over 70% in size
Active calls of the source: *; i = inactive; ? = inconclusive; · = no result given; [ ] = another dose, or the depositor's remark. Unless noted, calls follow the shape of the dose curve; as a rule, active = well fitted curve in the direction sought with a large enough effect; inconclusive = small, poorly fitted or top-dose-only effect, or another doubt; inactive = no such curve, though single readings can be large; an effect the other way counts as inactive or inconclusive. Potency is read from the fitted curve at half-maximal effect.

SMILES	GPT2 inh	Luciferase inh	hNpr1 antagonist	HEK293 tox	3T3 cytotox	NPR1 antag cnf	NPR2 antag	FLuc inh counter	GloSensor ctrl
O=C(O)C1Cn2cccc2C(=O)N1Cc1cccnc1 (stereo not given)	-1%	i	4%	-17%	-7%	·	·	·	·
COc1ccccc1Nc1ccnc(N2CCC(C(=O)NC(C)C)CC2)n1	4%[88.5 µM]	·	·	?	?	·	·	·	·
O=C(Nc1ccc(Oc2ccccc2)cc1)O[C@@H]1CO[C@H]2[C@@H]1OC[C@@H]2n1nnnc1SC1CCCC1	i	i	10µM*	25µM*	?	17µM*	17µM*	1%	14µM*
CCC(O)C(=O)N1CCc2onc(-c3ccc(-c4ccccc4)cc3)c2C1 (stereo not given)	4%	i	11µM*	?	?	24µM*	24µM*	?	24µM*
C[S+](=O)([O-])NCCn1ccc2cc(OC3CCN(c4ncc(F)cn4)CC3)cnc21	-6%[88.5 µM]	i	22µM*	?	?	20µM*	28µM*	-1%[86.2 µM]	22µM*
Cc1ccc(CN2CCc3nc(C(=O)Nc4ccc(Cl)cc4)oc3CC2)cc1	3%[88.5 µM]	i	14µM*	?	?	11µM*	9.9µM*	0%[86.2 µM]	14µM*
CS(=O)(=O)N1CCC(C2CCN(C(=O)Cc3ccc(Cl)cc3)C2)CC1 (stereo not given)	i	i	0%	-21%	?	·	·	·	·
COc1ccc(C2=NOC3(CCN([S+](=O)([O-])c4cccc(OC)c4)C3)C2)cc1 (stereo not given)	4%	i	13µM*	28µM*	?	24µM*	27µM*	0%	24µM*
O=C(COc1ccc(F)cc1)N1CCC(Oc2ccc(-c3noc(C4CC4)n3)cc2)C1 (stereo not given)	i	i	11µM*	?	?	?	?	-2%	31µM*
N#Cc1ccc(CN2CCC3(CC2)CC(c2cccc(C(F)(F)F)c2)=NO3)cc1	2%	i	8.9µM*	32µM*	28µM*	?	?	2%[86.2 µM]	?
CCN(CC)C(=O)N1CCO[C@@H](COc2ccccn2)[C@@H]1c1ccccc1	i	·	·	i	0%	·	·	·	·
CCCS(=O)(=O)N1CCC(Cc2nc(-c3ccncc3)n[nH]2)C1 (stereo not given)	i	i	2%	13%	-10%	·	·	·	·
COCCn1c(=O)c(C(=O)NCCc2ccc(Cl)cc2)nc2cccnc21	-11%	·	·	?	?	·	·	·	·
O=C(NCc1ccccc1)c1nc2c(o1)CCN(Cc1ccc(F)cc1)CC2	4%[88.5 µM]	i	?	?	?	35µM*	35µM*	0%[86.2 µM]	35µM*
CN(Cc1cnc2ccccc2c1)C(=O)c1ccc(CCC(C)(C)O)cc1	?	i	2.5µM*	40µM*	?	5.4µM*	6.9µM*	3%	3.9µM*
CCOc1ccccc1C(=O)N1CCC(n2cc(-c3nc(-c4ccccc4)no3)nn2)CC1	i	i	?	40µM*	?	24µM*	?	-21%	?
O=C(Nc1ccc(Cl)cc1)c1cc2n(n1)CC(c1ccc3c(c1)OCO3)OC2 (stereo not given)	i	i	13µM*	?	?	24µM*	22µM*	-15%	22µM*
Cc1ccc(-c2noc([C@@H]3CCCN3C(=O)c3cnccn3)n2)cc1	2%	i	-9%	-6%	-22%	·	·	·	·
FC(F)(F)c1ccc(-c2noc([C@@H]3Cc4nc[nH]c4CN3Cc3cc4ccccc4o3)n2)cc1	i	?	?	?	?	·	·	·	·
CN1CCCN(C(=O)c2ccc(F)cc2)c2ccccc21	i	i	1%	-18%	?	·	·	·	·
CN(Cc1ccccc1)C(=O)CC1CCN(C(=O)Nc2ccccc2)C1 (stereo not given)	i	·	·	?	-26%	·	·	·	·
Cc1ccsc1C(=O)NC1CCCN(c2cc(-c3ccc(F)cc3)[nH]n2)C1 (stereo not given)	i	?	-29%	?	?	·	·	·	·
COc1cccc(S(=O)(=O)N2CCC(Cc3nncn3C(C)C)C2)c1 (stereo not given)	i	i	0%	3%	?	·	·	·	·
Cc1cccc(NC(=O)N2C[C@@H](F)C[C@H]2C(=O)N2CCCCC2)c1	i	i	4%	2%	3%	·	·	·	·
Cc1cnc(C(=O)N2[C@@H]3CC[C@H]2CC(NC(=O)c2ccncc2)C3)cn1 (stereo not given in full)	4%	i	9%	-1%	-3%	·	·	·	·
O=C1Nc2ccccc2OCC12CCN(Cc1ccc(C(F)(F)F)cc1)CC2	i	i	11µM*	?	-30%	24µM*	24µM*	-2%	24µM*
CNC(=O)CCn1ncc2cc(OCc3ccccc3-c3cccc(O)c3)ccc21	i	?	11µM*	79µM*	?	20µM*	18µM*	?	13µM*
Cc1cc(C(=O)N2CCC3(CC2)CC(N(Cc2ccc(F)cc2)C2CC2)CCO3)n(C)n1 (stereo not given)	i	i	?	?	?	27µM*	?	0%	27µM*
